Test results reported in PubChem BioAssay AID1508602 (The Scripps Research Institute Molecular Screening Center, 2020).
Out of some 650,000 compounds screened, about 6,800 (1%) were called active. No stated cut-off is given here; in the data, active means activation above about 4.9%; inactive means the rest. The list comes from a sample in which actives are over-represented; it also holds similar structures and randomly drawn compounds.

Target: G-protein coupled receptor 151 (Homo sapiens) (UniProt Q8TDV0)
Sequence (Q8TDV0 whole entry, looked up): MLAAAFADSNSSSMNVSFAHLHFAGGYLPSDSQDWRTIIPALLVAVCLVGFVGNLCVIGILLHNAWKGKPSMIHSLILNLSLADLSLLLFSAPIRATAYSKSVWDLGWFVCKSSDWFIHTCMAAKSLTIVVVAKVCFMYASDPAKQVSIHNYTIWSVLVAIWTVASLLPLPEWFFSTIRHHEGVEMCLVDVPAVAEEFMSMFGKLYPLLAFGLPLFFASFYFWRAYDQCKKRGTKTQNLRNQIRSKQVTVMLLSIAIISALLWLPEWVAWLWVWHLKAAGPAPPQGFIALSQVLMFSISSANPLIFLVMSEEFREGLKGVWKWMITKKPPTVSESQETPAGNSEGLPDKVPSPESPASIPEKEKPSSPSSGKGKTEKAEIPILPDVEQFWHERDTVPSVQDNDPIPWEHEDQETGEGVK
Assay: activates the human receptor GPR151, primary screen, cell-based, PathHunter beta-arrestin, luminescence (AID 1508602);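 further: 0% = median of compound wells and 100% = cells with positive control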
Details: PathHunter beta-arrestin GPR151 cells, at 11.2 µM, stronger effect = higher value

| SMILES | activation |
| --- | --- |
| COc1cc(/C=N/NC(=O)c2cccs2)cc(OC)c1OC | -1.73% (inactive) |
| COc1ccc(CCn2c(-c3ccc(S(=O)(=O)N4CCOCC4)cc3)csc2=Nc2cccc(C(F)(F)F)c2)cc1OC | 0.281% (inactive) |
| CCn1c(C(CC(C)C)NC(=O)C2CC2)nc2cccnc21 (stereo not given) | -0.148% (inactive) |
| N#Cc1ccc(C(=O)OCC(=O)Nc2ccc3[nH]c(=O)[nH]c3c2)cc1 | 0.615% (inactive) |
| CC/C(Cc1ccccc1)=N\NC(=O)c1ccccc1 | -1.22% (inactive) |
| CC(=O)NC(CC(=O)O)c1ccc(F)cc1 (stereo not given) | 6.23% (active) |
| COCCCNC(=O)c1nnc(-c2ccccc2)o1 | -0.472% (inactive) |
| Cc1cc(Oc2ncnc(N)c2[N+](=O)[O-])cc(C(C)C)c1 | 1.22% (inactive) |
| Cc1ccc(C(=O)COc2ccc(C#N)cc2)c(C)c1 | 0.546% (inactive) |
| CC1=C(C(=O)OCCc2ccccc2)C(c2ccc(Br)cc2)NC(=O)N1 (stereo not given) | -1.85% (inactive) |
| COc1ccc(-c2cc(N)n(S(=O)(=O)c3ccc([N+](=O)[O-])cc3)n2)c(OC)c1 | -0.106% (inactive) |
| Cn1cccc1CC(=O)N/N=C\c1c(Cl)cccc1Cl | 0.023% (inactive) |
| Cc1[nH][nH]c(=O)c1C(c1ccc(-c2ccc(Cl)cc2)o1)c1c(C)[nH][nH]c1=O | 0.733% (inactive) |
| O=S(=O)(NC1CCCCC1)c1ccc(S(=O)(=O)n2cnc3ccccc32)cc1 | 3.37% (inactive) |
| O=C(c1ccc(Cl)cc1)N1N=C(c2ccccc2)CC1c1ccc(Cl)cc1 (stereo not given) | 0.747% (inactive) |
| Cc1ccccc1C(=O)NNC(=O)c1ccccc1F | -3.61% (inactive) |
| COc1cc(-c2cc(-c3ccccc3)nc3sc(C(=O)O)c(N)c23)cc(OC)c1OC | 0.0436% (inactive) |
| COc1ccc(N2C(=O)C3CCCN3C2c2cccc(OC)c2)cc1 (stereo not given) | 6.4% (active) |
| COc1ccc(N2C(=O)CSC2c2ccccc2F)cc1Cl (stereo not given) | -0.327% (inactive) |
| COc1cc(C2Nc3cc(C)c(C)cc3NC3=C2C(=O)CC(C)(C)C3)cc(OC)c1OC (stereo not given) | 0.742% (inactive) |
| COc1cccc(N(C(=O)c2csnn2)C(C(=O)NC(C)(C)C)c2ccc(F)cc2)c1 (stereo not given) | 0.396% (inactive) |
| O=C1CC(Cc2ccccc2)C(=O)N1c1ccc(Cl)cc1 (stereo not given) | 0.299% (inactive) |
| Cc1ccc2[nH]c3c(=O)n(CC(=O)NCCC4=CCCCC4)cnc3c2c1 | 0.423% (inactive) |

| SMILES | activation |
| --- | --- |
| Oc1oc(-c2cccc3ccccc23)nc1C=Nc1ccc2ccccc2c1 | -1.09% (inactive) |
| CCCOc1ccc(C2CC(=O)NC3=C2C(=O)CC(C)(C)C3)cc1 (stereo not given) | 0.129% (inactive) |
| O=C(CN1CCOCC1)Nc1c(Cl)cc(Cl)cc1Cl | 8.12% (active) |
| Cc1ccc(Cl)cc1NC(=O)C1CC(=O)c2ccccc21 (stereo not given) | 0.739% (inactive) |
| CNC(=O)C(=O)Nc1cc(OC)ccc1OC | -0.733% (inactive) |
| Cc1ccc(NC(=O)Cn2cc(-c3ccccc3)c(N3CCOCC3)n2)c(C)c1 | 4.93% (active) |
| CCOc1cc2c(cc1OCC)C(c1ccc3ccccc3c1)NCC2 (stereo not given) | 5.53% (active) |
| O=C(CSc1nc2ccccc2c(=O)n1CCCN1CCN(c2cccc(Cl)c2)CC1)N1CCCCCC1 | 0.298% (inactive) |
| COC(=O)c1c(OCc2cccnc2)cc(=O)n2c1CCN(C(C)CSC)CC2 (stereo not given) | 0.107% (inactive) |
| COc1ccc(NC(=O)Cn2c(-c3ccc(OC)cc3)cn(-c3ccc(C)cc3)c2=O)cc1 | 7.86% (active) |
| O=C(O)COc1ccc(NC(=O)/C=C/c2ccco2)cc1 | 3.09% (inactive) |
| FC(F)(F)c1cccc(CNc2nc(Nc3ccc(N4CCOCC4)cc3)nc3c2ncn3-c2ccsc2)c1 | 0.773% (inactive) |
| CCNc1nc2ccc(C(=O)Nc3ccc(NC(C)=O)cc3)cc2s1 | -3.46% (inactive) |
| CCCCSc1nc2sc3c(c2c(=O)n1-c1ccc(OC)cc1)CCCC3 | 0.438% (inactive) |
| Cc1cc(C)cc(N(C(C)C(=O)Nc2ccc(Cl)cc2)S(C)(=O)=O)c1 (stereo not given) | -1.25% (inactive) |
| Cc1[nH]n(-c2nc3c(c(=O)[nH]2)CCCC3)c(=O)c1CCO | -1.77% (inactive) |
| Cc1cc(C)c(S(=O)(=O)Nc2cccc(N3CCCS3(=O)=O)c2)c(C)c1 | 0.72% (inactive) |
| O=C(Nc1ccc2oc(-c3cccc(I)c3)nc2c1)c1cc(Br)ccc1Cl | -0.461% (inactive) |
| COc1cccc(/C=C/C(=O)c2cc3ccccc3oc2=O)c1 | -0.0229% (inactive) |
| O=C(Cc1coc2ccc3ccccc3c12)NCc1cccnc1 | 1.97% (inactive) |
| O=C(CN1C(=O)c2ccccc2C1=O)NC(c1ccccc1)c1ccc(Br)cc1 (stereo not given) | 5.23% (active) |
| Cc1ccsc1C(=O)OCc1nc2ccccc2s1 | -2.54% (inactive) |
| CCOc1ccc(C(=O)Nc2ccccc2I)cc1[N+](=O)[O-] | 2.03% (inactive) |

| SMILES | activation |
| --- | --- |
| O=C(CN1C(=O)S/C(=C\c2ccc(Cl)s2)C1=O)Nc1ccccc1F | 7.92% (active) |
| COc1ccc(-n2ccnc2SCC(=O)Nc2ccc(C)cc2)cc1 | 1.88% (inactive) |
| O=C1N[C@@H](Cc2ccc(Cl)cc2)C(=O)N2C[C@@H](NCc3nc(-c4ccc(F)cc4)cs3)C[C@@H]12 | -2.22% (inactive) |
| O=C(O)c1cc([N+](=O)[O-])c(NCc2ccccc2)c([N+](=O)[O-])c1 | 0.643% (inactive) |
| OCC1(Cc2ccccc2C(F)(F)F)CCN(Cc2ccncc2)CC1 | -0.707% (inactive) |
| COc1cc(/C=C2/NC(=O)N(Cc3ccc(Br)cc3)C2=O)ccc1O | -0.481% (inactive) |
| CCCCSC1=C(C#N)C(c2ccc(OC)cc2)C2=C(CC(C)(C)CC2=O)N1 (stereo not given) | 1.78% (inactive) |
| CC(C)N1CCc2c(sc(NC(=O)Cc3ccccc3)c2C#N)C1 | 4.91% (active) |
| Cc1ccc(C(=O)Nc2ccc(O)c(-c3nc4ccccc4o3)c2)cc1 | 1.96% (inactive) |
| CCOC(=O)c1cc2cc(-c3c(C(=O)OCC)oc4cc(O)cc(O)c4c3=O)ccc2o1 | 0.272% (inactive) |
| CCN1CCN(Cc2cc([N+](=O)[O-])ccc2O)CC1 | -0.921% (inactive) |
| CC(Nc1ccc(-c2cccc(C=O)c2)cn1)c1ccc(F)cc1 (stereo not given) | 3.31% (inactive) |
| O=C(O)CC(NC(=O)c1ccccc1)c1ccc(F)cc1 (stereo not given) | -0.457% (inactive) |
| CCOc1ccc(/C=C2N=C(/C=C/c3cccc(Cl)c3Cl)OC\2=O)cc1 | 6.64% (active) |
| O=C(Nc1ccccc1)NC1(C(=O)Nc2ccc(F)cc2F)CCCCC1 | 0.408% (inactive) |
| Cc1cn2c3c(=O)n(Cc4ccccc4)c(=O)n(C)c3nc2n1C | 0.103% (inactive) |
| Cc1ccc(-n2[nH]c(C)c(C=Nc3ccc(N=Cc4c(C)[nH]n(-c5ccc(C)c(C)c5)c4=O)cc3)c2=O)cc1C | 1.34% (inactive) |
| CCOC(=O)C1CCN(C(=O)CN2C(=O)c3cccnc3Oc3ccc(C)cc32)CC1 | 2.66% (inactive) |
| Fc1cccc(C2=NC3(CCCC3)NC2=S)c1 | 1.94% (inactive) |
| C=CCN(c1ccc(C(=O)Nc2ccc(OCc3ccccc3)cc2)cc1)S(C)(=O)=O | 5% (active) |
| COc1ccc(CCNC(=S)NCc2cc(C)n(C)n2)cc1OC | 14.1% (active) |
| COC(=O)c1ccccc1NC(=O)C1=CC(c2cccc(OC)c2)=NS(=O)(=O)N1C | 2.65% (inactive) |
| O=c1c(Cl)c(-c2ccccc2)oc2ccccc12 | -1.04% (inactive) |

| SMILES | activation |
| --- | --- |
| CCC(CC)C(=O)Nc1cccc(C(=O)Nc2ccccc2C(=O)NC(C)C)c1 | 0.373% (inactive) |
| COc1ccccc1C1C(C(=O)Nc2ccc(F)cc2)=C(C)Nc2nc(CCCO)nn21 (stereo not given) | -0.0995% (inactive) |
| CC(C)c1ccc(CN[C@H]2C[C@H]3C(=O)N[C@@H](COCc4ccccc4)C(=O)N3C2)cc1 | 5.83% (active) |
| O=C(c1ccccc1)N1CCN(C2CC(=O)N(c3cc(Cl)cc(Cl)c3)C2=O)CC1 (stereo not given) | -0.358% (inactive) |
| Cc1cc(C(=O)N2CCOCC2)c2ccccc2n1 | -0.327% (inactive) |
| O=C1Cc2cc(S(=O)(=O)Nc3cccc(Cl)c3)cc3c2N1CCC3 | 5.26% (active) |
| O=C(Cc1cccs1)NCCC1=CCCCC1 | 9.81% (active) |
| Cc1ccc(CN(C)Cc2nc3sc4c(c3c(=O)[nH]2)CCC4)o1 | 0.643% (inactive) |
| COc1ccc(N2C(=O)CSC2c2cccc(Cl)c2Cl)cc1Cl (stereo not given) | 0.734% (inactive) |
| COc1ccc(N2CCN(c3ncnc4c3c(-c3ccccc3)cn4-c3ccc(C)cc3)CC2)cc1 | -2.7% (inactive) |
| CCc1nc(N2CCC(C(=O)O)CC2)c2oc3ccccc3c2n1 | -2.33% (inactive) |
| COCCn1nnnc1C(c1cc2c(C)cc(C)cc2[nH]c1=O)N1CCCC(C)C1 (stereo not given) | 0.229% (inactive) |
| CC(=O)c1cccc(-c2cc(C(=O)Nc3ccc(N4CCOCC4)cc3)ccn2)c1 | 1.66% (inactive) |
| CC(NC(=O)Cc1ccc(-c2ccccc2)cc1)c1nc(-c2cccnc2)n[nH]1 (stereo not given) | -0.113% (inactive) |
| CCCC(=O)NC(=S)Nc1ccc([N+](=O)[O-])cc1OC | 0.167% (inactive) |
| O=C(/C=C/c1cccc([N+](=O)[O-])c1)Nn1c(-c2cccs2)nc2ccccc2c1=O | 1.05% (inactive) |
| CCOC(=O)c1cc2c(C)n(Cc3ccccc3)c(C)c2cc(C(=O)OCC)c1=O | -0.0778% (inactive) |
| COc1cccc2cc(C(=O)N(C)C)c(=O)oc12 | 5.93% (active) |
| CC(=O)N(CC(O)CO)c1c(I)c(C(=O)NCC(O)CO)c(I)c(C(=O)NCC(O)CO)c1I (stereo not given) | 0.874% (inactive) |
| CN(C)CC(C)(O)c1ccc2c(c1)CN(C(=O)c1cc(-c3ccsc3)n[nH]1)CCO2 (stereo not given) | -0.659% (inactive) |
| CC(C)NC(=O)c1sc(=S)n2c1[nH]c(=O)c1ccc(C(=O)NCCN(C)C)cc12 | 1.68% (inactive) |
